Results published in PubChem BioAssay (NCI).
Compounds without any hit were thinned out: in the full panel of roughly 79,000, 15% have a hit. No stated cut-off is given here; in the data, active means growth inhibition above about 70%; inactive means the rest.

Legend:
[1] = NCI Yeast Anticancer Drug Screen. Data for the rad50 strain (AID 155);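 further: 0% = growth of vehicle-only cultures of the same strain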; conditions: S. cerevisiae rad50 strain growth inhibition; at 50.0 µM; stronger effect = higher value
How it was run: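 Readout: growth inhibition relative to vehicle-treated cultures. Compound exposure was carried out in a genetically defined yeast strain deficient in DNA damage repair.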

[2] = NCI Yeast Anticancer Drug Screen. Data for the mec2-1 strain (AID 157); conditions: S. cerevisiae mec2-1 strain, at 50.0 µM, stronger effect = higher value
How it was run: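 Readout is yeast growth inhibition, normalised to vehicle-treated controls, in the mec2-1 strain exposed to compound.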

[3] = NCI Yeast Anticancer Drug Screen. Data for the sgs1 mgt1 strain (AID 161);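 further: 0% = growth of cultures given vehicle only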; conditions: S. cerevisiae sgs1 mgt1 strain, at 50.0 µM, stronger effect = higher value
How it was run: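 Yeast cells carrying a defined DNA-repair defect were exposed to test compounds. Growth inhibition was measured relative to vehicle-treated controls.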

[4] = NCI Yeast Anticancer Drug Screen. Data for the cln2 rad14 strain (AID 165);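 further: 0% = growth equal to vehicle treated cultures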; conditions: S. cerevisiae cln2 rad14 strain, at 50.0 µM, stronger effect = higher value
How it was run: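 Relative to vehicle controls, growth inhibition of compound-treated cln2 rad14 yeast was recorded.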

[5] = NCI Yeast Anticancer Drug Screen. Data for the bub3 strain (AID 167); conditions: S. cerevisiae bub3 mutant strain, at 50.0 µM, stronger effect = higher value
How it was run: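 Readout: yeast growth inhibition, expressed relative to vehicle-only wells. The test organism is a mutant strain from a panel with lesions in DNA repair or checkpoint genes.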

[6] = NCI Yeast Anticancer Drug Screen. Data for the mlh1 rad18 strain (AID 175); conditions: S. cerevisiae mlh1 rad18 strain growth inhibition; at 50.0 µM; stronger effect = higher value
How it was run: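 Test agents were incubated with a yeast strain of defined genotype (DNA damage repair defect). Inhibition of growth was derived by comparison with vehicle-exposed cultures.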

Measured: growth inhibition

c1ccc(CC/C(=N/N=C(\CCc2ccccc2)c2ccccc2)c2ccccc2)cc1
inactive: [1] 10.7% | [2] 8.05% | [3] -13.3% | [4] -8.75% | [5] -3% | [6] 7.6%

c1ccc(-c2nn(-c3ccccc3)[n+](-c3ccccc3)n2)cc1
inactive: [1] 5.4% | [2] 1.15% | [3] 21.9% | [4] 24.1% | [5] 30.7% | [6] 4.35%

O=C(O)CCNCCCCNCCC(=O)O
inactive: [1] 6.2% | [2] -11.8% | [3] -23.9% | [4] -1.5% | [5] -22.6% | [6] -22.3%

O=C1OC(/C=C/c2ccccc2)=NC/1=C\C=C\c1ccccc1
inactive: [1] 24.1% | [2] 14.8% | [3] 14.9% | [4] 14.2% | [5] 6.15% | [6] -1.65%

NC1=NCC(c2ccccn2)C1c1ccc(F)cc1 (stereo unspecified)
inactive: [1] -11.9% | [2] -34.9% | [3] 1.1% | [4] 7.75% | [5] -18.7% | [6] -14%

Cc1ccc2c(c1)SC(c1cc3c(cc1Br)OCO3)S2 (stereo unspecified)
inactive: [1] -10.7% | [2] -22.1% | [3] 4.65% | [4] 34.9% | [5] 32.5% | [6] -18.4%

CC1=C(C(=O)CC(=O)C(=O)NC2C3CC4CC(C3)CC2C4)Sc2ccccc2N1 (stereo unspecified)
inactive: [1] -33.5% | [2] -0.15% | [3] -2.6% | [4] 8.8% | [5] -0.6% | [6] -21%

CSCSCC(CO)NC(=O)/C=C\c1ccccc1 (stereo unspecified)
inactive: [1] -0.7% | [2] -4.05% | [3] 7.15% | [4] -21.7% | [5] 4% | [6] 3.5%

O=C(c1ccc(Cl)cc1)c1onc(-c2ccccc2)c1-c1ccccc1
inactive: [1] -13.6% | [2] 0% | [3] -0.3% | [4] -43.9% | [5] -9.2% | [6] -3.05%

C=CCNC(=S)N/C=C\c1c(C(=O)O)cc([N+](=O)[O-])cc1[N+](=O)[O-]
inactive: [1] -7.85% | [2] -24.1% | [3] -31.2% | [4] -23.2% | [5] 3.2% | [6] 5.6%

c1ccc2c(c1)nc1n2C2CCC(C2)N1 (stereo unspecified)
inactive: [1] 4% | [2] 10% | [3] 18.8% | [4] 21.9% | [5] 6.15% | [6] 15.7%

CC(=O)Nc1ccc2oc(=O)[nH]c(=O)c2c1
inactive: [1] 10.8% | [2] -15.1% | [3] 6.3% | [4] 9.9% | [5] -18.6% | [6] -0.55%

Cc1ccc(-c2c(C#N)c(-c3ccc([N+](=O)[O-])cc3)c(C#N)c(=O)n2NS(=O)(=O)c2ccccc2)cc1
inactive: [1] 23.1% | [2] 16.8% | [3] 24.5% | [4] 27.4% | [5] 14.6% | [6] 0.8%

CCOC(=O)NC(NC(=O)OCC)c1ccc(Cl)cc1Cl
inactive: [1] -11.7% | [2] -4.55% | [3] -11.6% | [4] 5.9% | [5] 7.2% | [6] 7.8%

COc1cc2c[n+](C)c3ccccc3c2cc1OC
inactive: [1] 4.75% | [2] 12% | [3] -16.6% | [4] -7.3% | [5] -21.1% | [6] -6.35%

O=C(NCc1ccccc1)/C(=C/c1ccc2c(c1)OCO2)NC(=O)c1ccccc1
inactive: [1] -42% | [2] -50.1% | [3] -28.5% | [4] -6.2% | [5] -15.2% | [6] -22.2%

OC(Cc1cccnc1)(c1ccccc1)c1ccccc1
inactive: [1] -0.3% | [2] -40.4% | [3] -16.7% | [4] -21.5% | [5] -13.9% | [6] -0.4%

O=C1Sc2ccccc2Cn2cccc21
inactive: [1] -1.7% | [2] 13% | [3] 13.3% | [4] -19.6% | [5] -6.3% | [6] 8.7%

COC(=O)C1=C(C)N(NC(=O)c2cccc(Cl)c2)C(C)(O)C12CCOC2=O (stereo unspecified)
inactive: [1] 37.6% | [2] -21.6% | [3] 4.15% | [4] 6.65% | [5] 0.6% | [6] 38.1%

N#Cc1c2ccccc2c(C#N)c2ccccc12
inactive: [1] -4.5% | [2] -8.15% | [3] 1.9% | [4] -25.7% | [5] 1.3% | [6] -12.3%

O=C(NC12OC3CC(CC(C3)O1)O2)NC12OC3CC(CC(C3)O1)O2
inactive: [1] 3.6% | [2] 0.35% | [3] 14.2% | [4] -3.85% | [5] -30.3% | [6] 2.2%
